# Data: PubChem BioAssay AID651690 (Sanford-Burnham Center for Chemical Genomics, 2012)
# This is one part of the list. Values without a mark were called inactive. No stated cut-off is given here; in the data, active means inhibition mostly above about 32% (no sharp cut-off); inactive means mostly below about 29%.
# Target: Sentrin-specific protease 1 (Homo sapiens) (UniProt Q9P0U3)
# Assay: SENP1 SUMO protease blockers by rate readout – biochemical, kinetic FRET, single concentration, confirmation (AID 651690);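 further: 0% = DMSO with enzyme and 100% = no enzyme substrate only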
# Details: recombinant SENP1, CyPet-SUMO1-YPet FRET kinetic cleavage; at 10 µM; hits give high values
# Chain of Sentrin-specific protease 1 (Homo sapiens) (Q9P0U3 419-644 limits assumed): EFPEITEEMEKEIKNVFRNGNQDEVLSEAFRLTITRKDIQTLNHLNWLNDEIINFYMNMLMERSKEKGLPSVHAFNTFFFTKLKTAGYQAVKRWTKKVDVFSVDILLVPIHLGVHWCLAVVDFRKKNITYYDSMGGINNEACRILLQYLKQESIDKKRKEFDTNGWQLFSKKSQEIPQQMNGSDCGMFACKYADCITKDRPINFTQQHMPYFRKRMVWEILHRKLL
structure (smiles),measurement,value
COc1ccccc1N=Nc1c(O)[nH]c(=S)[nH]c1=O,inhibition,31.3%
